# Test results from the supplement of paper PMC8728848.
# Shown is part of a subset that was picked to be rich in the strongest signals.
# B1: Latrophilin-3 (Homo sapiens), Q9HAR2 (protein)
# chain: MWPSQLLIFMMLLAPIIHAFSRAPIPMAVVRRELSCESYPIELRCPGTDVIMIESANYGRTDDKICDSDPAQMENIRCYLPDAYKIMSQRCNNRTQCAVVAGPDVFPDPCPGTYKYLEVQYECVPYKVEQKVFLCPGLLKGVYQSEHLFESDHQSGAWCKDPLQASDKIYYMPWTPYRTDTLTEYSSKDDFIAGRPTTTYKLPHRVDGTGFVVYDGALFFNKERTRNIVKFDLRTRIKSGEAIIANANYHDTSPYRWGGKSDIDLAVDENGLWVIYATEQNNGKIVISQLNPYTLRIEGTWDTAYDKRSASNAFMICGILYVVKSVYEDDDNEATGNKIDYIYNTDQSKDSLVDVPFPNSYQYIAAVDYNPRDNLLYVWNNYHVVKYSLDFGPLDSRSGQAHHGQVSYISPPIHLDSELERPSVKDISTTGPLGMGSTTTSTTLRTTTLSPGRSTTPSVSGRRNRSTSTPSPAVEVLDDMTTHLPSASSQIPALEESCEAVEAREIMWFKTRQGQIAKQPCPAGTIGVSTYLCLAPDGIWDPQGPDLSNCSSPWVNHITQKLKSGETAANIARELAEQTRNHLNAGDITYSVRAMDQLVGLLDVQLRNLTPGGKDSAARSLNKAMVETVNNLLQPQALNAWRDLTTSDQLRAATMLLHTVEESAFVLADNLLKTDIVRENTDNIKLEVARLSTEGNLEDLKFPENMGHGSTIQLSANTLKQNGRNGEIRVAFVLYNNLGPYLSTENASMKLGTEALSTNHSVIVNSPVITAAINKEFSNKVYLADPVVFTVKHIKQSEENFNPNCSFWSYSKRTMTGYWSTQGCRLLTTNKTHTTCSCNHLTNFAVLMAHVEVKHSDAVHDLLLDVITWVGILLSLVCLLICIFTFCFFRGLQSDRNTIHKNLCISLFVAELLFLIGINRTDQPIACAVFAALLHFFFLAAFTWMFLEGVQLYIMLVEVFESEHSRRKYFYLVGYGMPALIVAVSAAVDYRSYGTDKVCWLRLDTYFIWSFIGPATLIIMLNVIFLGIALYKMFHHTAILKPESGCLDNIKSWVIGAIALLCLLGLTWAFGLMYINESTVIMAYLFTIFNSLQGMFIFIFHCVLQKKVRKEYGKCLRTHCCSGKSTESSIGSGKTSGSRTPGRYSTGSQSRIRRMWNDTVRKQSESSFITGDINSSASLNREGLLNNARDTSVMDTLPLNGNHGNSYSIASGEYLSNCVQIIDRGYNHNETALEKKILKELTSNYIPSYLNNHERSSEQNRNLMNKLVNNLGSGREDDAIVLDDATSFNHEESLGLELIHEESDAPLLPPRVYSTENHQPHHYTRRRIPQDHSESFFPLLTNEHTEDLQSPHRDSLYTSMPTLAGVAATESVTTSTQTEPPPAKCGDAEDVYYKSMPNLGSRNHVHQLHTYYQLGRGSSDGFIVPPNKDGTPPEGSSKGPAHLVTSL
# Columns and labels:
# Assay in all cases: glycan array binding signal (z-score within array); higher = stronger binding
# Settings in all cases: glycan notation: IUPAC condensed, linker removed
# Fuc(a1-2)Gal = biological target: Fuc(a1-2)Gal
# How it was run: (§1)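 Glycan array binding is given as a within-array Z-score, which can be read as non-binding when negative. The arrays, 3228 of them, came from the Consortium for Functional Glycomics database and were retained only where the protein sequence was available. Z-scores were averaged across arrays of the same protein sequence at different concentrations or buffers and across linkers.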
# [1] = biological target: Fuc(a1-2)Gal(b1-3)GalNAc(b1-4)[Neu5Ac(a2-3)]Gal(b1-4)Glc
# How it was run: as §1
# Fuc(a1-2)Gal(b1-3)GlcNAc = biological target: Fuc(a1-2)Gal(b1-3)GlcNAc
# How it was run: as §1
# [2] = biological target: Fuc(a1-2)Gal(b1-3)GlcNAc(b1-3)GalNAc
# How it was run: as §1
# [3] = biological target: Fuc(a1-2)Gal(b1-4)GlcNAc(b1-2)[Fuc(a1-2)Gal(b1-4)GlcNAc(b1-4)]Man(a1-3)[Fuc(a1-2)Gal(b1-4)GlcNAc(b1-2)Man(a1-6)]Man(b1-4)GlcNAc(b1-4)GlcNAc
# How it was run: as §1
# [4] = biological target: Fuc(a1-2)Gal(b1-4)GlcNAc(b1-3)Gal(b1-4)GlcNAc(b1-3)Gal(b1-4)GlcNAc
# How it was run: as §1
# [5] = biological target: Fuc(a1-2)Gal(b1-4)GlcNAc(b1-6)GalNAc
# How it was run: as §1
# [6] = biological target: Fuc(a1-2)Gal(b1-4)[Fuc(a1-3)]GlcNAc(b1-3)GalNAc
# How it was run: as §1
# [7] = biological target: Fuc(a1-2)[Gal(a1-3)]Gal(b1-3)GlcNAc(b1-2)Man(a1-3)[Fuc(a1-2)[Gal(a1-3)]Gal(b1-3)GlcNAc(b1-2)Man(a1-6)]Man(b1-4)GlcNAc(b1-4)[Fuc(a1-6)]GlcNAc
# How it was run: as §1
# [8] = biological target: Fuc(a1-2)[Gal(a1-3)]Gal(b1-4)Glc
# How it was run: as §1
# [9] = biological target: Fuc(a1-2)[Gal(a1-3)]Gal(b1-4)GlcNAc(b1-2)Man(a1-3)[Fuc(a1-2)[Gal(a1-3)]Gal(b1-4)GlcNAc(b1-2)Man(a1-6)]Man(b1-4)GlcNAc(b1-4)GlcNAc
# How it was run: as §1
# [10] = biological target: Fuc(a1-2)[GalNAc(a1-3)]Gal(b1-4)GlcNAc(b1-3)GalNAc
# How it was run: as §1
# [11] = biological target: Fuc(a1-2)[GalNAc(a1-3)]Gal(b1-4)[Fuc(a1-3)]GlcNAc(b1-3)GalNAc
# How it was run: as §1
# [12] = biological target: Fuc(a1-3)[Gal(b1-4)]GlcNAc(b1-6)[Neu5Ac(a2-3)Gal(b1-3)]GalNAc
# How it was run: as §1
# Gal(a1-2)Gal = biological target: Gal(a1-2)Gal
# How it was run: as §1
# [13] = biological target: Gal(a1-3)Gal(b1-3)GlcNAc(b1-6)GalNAc
# How it was run: as §1
# Gal(a1-3)Gal(b1-4)GlcNAc = biological target: Gal(a1-3)Gal(b1-4)GlcNAc
# How it was run: as §1
# [14] = biological target: Gal(b1-3)[Fuc(a1-4)]GlcNAc
# How it was run: as §1
# [15] = biological target: Gal(b1-3)[Fuc(a1-4)]GlcNAc(b1-3)Gal(b1-3)[Fuc(a1-4)]GlcNAc
# How it was run: as §1
# [16] = biological target: Gal(b1-4)GlcNAc(b1-2)Man(a1-6)Man(b1-4)GlcNAc(b1-4)GlcNAc
# How it was run: as §1
# [17] = biological target: Gal(b1-4)GlcNAc(b1-3)Gal(b1-4)GlcNAc
# How it was run: as §1
# [18] = biological target: Gal(b1-4)GlcNAc(b1-3)[Gal(b1-4)GlcNAc(b1-6)]Gal(b1-4)GlcNAc
# How it was run: as §1
# Gal(b1-6)Gal = biological target: Gal(b1-6)Gal
# How it was run: as §1
# [19] = biological target: Gal3S(b1-4)[Fuc(a1-3)]Glc6S
# How it was run: as §1
# Gal6S(b1-3)GlcNAc = biological target: Gal6S(b1-3)GlcNAc
# How it was run: as §1
# [20] = biological target: GalNAc(a1-3)GalNAc(b1-3)Gal(a1-4)Gal(b1-4)Glc
# How it was run: as §1
# GalNAc4S6S(b1-4)GlcNAc = biological target: GalNAc4S6S(b1-4)GlcNAc
# How it was run: as §1
# GalNAc6S(b1-4)GlcNAc = biological target: GalNAc6S(b1-4)GlcNAc
# How it was run: as §1
# Glc(a1-4)Glc = biological target: Glc(a1-4)Glc
# How it was run: as §1
# [21] = biological target: GlcNAc(a1-4)Gal(b1-4)GlcNAc(b1-3)Gal(b1-4)[Fuc(a1-3)]GlcNAc(b1-3)Gal(b1-4)[Fuc(a1-3)]GlcNAc
# How it was run: as §1
binder,measurement,setting,value
B1,glycan array binding signal (z-score),Fuc(a1-2)Gal,0.041
same,glycan array binding signal (z-score),[1],-0.493
same,glycan array binding signal (z-score),Fuc(a1-2)Gal(b1-3)GlcNAc,-0.169
same,glycan array binding signal (z-score),[2],0.261
same,glycan array binding signal (z-score),[3],-0.478
same,glycan array binding signal (z-score),[4],0.659
same,glycan array binding signal (z-score),[5],2.91
same,glycan array binding signal (z-score),[6],4.34
same,glycan array binding signal (z-score),[7],-0.721
same,glycan array binding signal (z-score),[8],0.962
same,glycan array binding signal (z-score),[9],-0.684
same,glycan array binding signal (z-score),[10],-0.844
same,glycan array binding signal (z-score),[11],4.19
same,glycan array binding signal (z-score),[12],-0.297
same,glycan array binding signal (z-score),Gal(a1-2)Gal,2.83
same,glycan array binding signal (z-score),[13],-0.37
same,glycan array binding signal (z-score),Gal(a1-3)Gal(b1-4)GlcNAc,-0.823
same,glycan array binding signal (z-score),[14],-0.275
same,glycan array binding signal (z-score),[15],-0.618
same,glycan array binding signal (z-score),[16],3.58
same,glycan array binding signal (z-score),[17],-0.111
same,glycan array binding signal (z-score),[18],3.02
same,glycan array binding signal (z-score),Gal(b1-6)Gal,-0.409
same,glycan array binding signal (z-score),[19],-0.622
same,glycan array binding signal (z-score),Gal6S(b1-3)GlcNAc,0.183
same,glycan array binding signal (z-score),[20],-1.16
same,glycan array binding signal (z-score),GalNAc4S6S(b1-4)GlcNAc,1.42
same,glycan array binding signal (z-score),GalNAc6S(b1-4)GlcNAc,3.81
same,glycan array binding signal (z-score),Glc(a1-4)Glc,-0.053
same,glycan array binding signal (z-score),[21],2.21
